These results are taken from PubChem BioAssay.

The structures appear in SMILES notation. For part of these data: Entries with a potency or affinity are not part of this list. Active and inactive are the calls of the source.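 How the source made its calls, unless noted: active means hit in primary screen, with calcium signal over 5 SD above buffer well mean in both duplicates; inactive means the rest.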

Test [1] relates to TRPC4 beta (transient receptor potential cation channel C4), mouse. Nature of the test: TRPC4 cation channel opening, retest – cell-based, Fluo4 calcium, HEK293 TRPC4beta/mu-opioid, duplicates, 10 µM, confirmation (AID 2426;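 active means fluorescence ratio normalized to control raised more than 50% in primary screen plus both repeat runs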;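 on activation: percent rise of integrated ratio over buffer wells lacking compound which define 0%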). The conditions noted are these: Fluo4 calcium fluorescence, at 10 µM; hits give high values.
Test [2] deals with transient receptor potential cation channel C4 beta (TRPC4), mouse. Briefly: TRPC4 cation channel opening, second retest – cell-based, second round, Fluo4, HEK293 TRPC4beta/mu-opioid, 1 µM, confirmation (AID 2461;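 active means primary screen active and over 50% activation in each of two duplicate runs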;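 on activation: 0% = wells without test compound as baseline of integrated fluorescence ratio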). As to conditions: Fluo4 calcium fluorescence, at 1 µM; hits give high values.
For test [3], the system named is TRPC4 (transient receptor potential cation channel C4 beta), mouse. Briefly: potentiation of DAMGO EC20 TRPC4 response – cell-based, second round, Fluo-4, HEK293 TRPC4beta/mu-opioid, 1 µM, confirmation (AID 2554;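 active means primary screen hit whose fluorescence ratio, in both repeats, exceeds the weak agonist control mean by 3 SD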). As to conditions: DAMGO EC20, Fluo-4 calcium flux, at 1 µM; hits give high values.
The test system of test [4] is TRPC4 beta (transient receptor potential cation channel C4), mouse. Nature of the test: potentiation of DAMGO EC20 TRPC4 response – cell-based, Fluo-4, HEK293 TRPC4beta/mu-opioid, confirmation (AID 2555;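 active means primary screen hit whose calcium fluorescence ratio, in both repeats, exceeds the weak agonist control mean by 3 SD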). As to conditions: DAMGO EC20, Fluo-4 calcium flux, at 10 µM; hits give high values.
In test [5] the target is Short transient receptor potential channel 4 (Mus musculus) (UniProt Q9QUQ5). Briefly: blockers of DAMGO-evoked TRPC4 calcium flux – cell-based, Fluo4, HEK293 TRPC4beta/mu-opioid, confirmation (AID 2636;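 active means calcium signal cut by more than 3 SD below the full-agonist control yet still positive, in both repeats and the earlier primary screen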). The conditions noted are these: at 10 µM; hits give high values.
Short transient receptor potential channel 4 (Mus musculus), sequence (Q9QUQ5 whole entry, looked up): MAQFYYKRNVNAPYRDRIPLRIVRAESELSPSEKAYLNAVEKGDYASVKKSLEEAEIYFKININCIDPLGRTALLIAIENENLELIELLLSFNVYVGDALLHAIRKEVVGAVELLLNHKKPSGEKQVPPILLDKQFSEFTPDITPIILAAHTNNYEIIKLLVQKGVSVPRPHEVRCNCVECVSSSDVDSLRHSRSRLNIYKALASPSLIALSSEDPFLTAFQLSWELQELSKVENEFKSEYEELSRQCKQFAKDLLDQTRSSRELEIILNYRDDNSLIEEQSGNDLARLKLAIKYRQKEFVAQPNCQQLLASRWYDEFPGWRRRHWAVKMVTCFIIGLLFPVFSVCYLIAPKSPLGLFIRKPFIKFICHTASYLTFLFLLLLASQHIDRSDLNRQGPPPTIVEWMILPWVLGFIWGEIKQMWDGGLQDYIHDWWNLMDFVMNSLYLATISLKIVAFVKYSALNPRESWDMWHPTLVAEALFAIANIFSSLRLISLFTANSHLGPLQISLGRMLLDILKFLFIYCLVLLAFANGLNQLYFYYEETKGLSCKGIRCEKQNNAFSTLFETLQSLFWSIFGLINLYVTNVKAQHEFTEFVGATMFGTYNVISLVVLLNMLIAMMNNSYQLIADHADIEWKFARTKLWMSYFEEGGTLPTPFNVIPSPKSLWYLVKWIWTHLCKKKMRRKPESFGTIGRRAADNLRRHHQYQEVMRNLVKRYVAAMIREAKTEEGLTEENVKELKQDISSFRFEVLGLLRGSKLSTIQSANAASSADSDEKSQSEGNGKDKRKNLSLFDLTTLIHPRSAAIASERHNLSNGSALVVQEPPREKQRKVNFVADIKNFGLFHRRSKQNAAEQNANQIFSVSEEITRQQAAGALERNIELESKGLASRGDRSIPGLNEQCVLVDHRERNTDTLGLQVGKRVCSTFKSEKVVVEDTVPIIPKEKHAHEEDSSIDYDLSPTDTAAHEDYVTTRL
Test [6] shares this target. Nature of the test: blockers of DAMGO-evoked TRPC4 calcium flux – cell-based, second round, Fluo4, HEK293 TRPC4beta/mu-opioid, 1 µM, confirmation (AID 2637;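 active means calcium signal ratio cut to more than 3 SD under the fully stimulated control mean yet still positive, in both repeats and the primary screen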). As to conditions: at 1 µM; hits give high values.
The target is the same in test [7]. Briefly: potentiation of DAMGO-evoked TRPC4 calcium signal – cell-based, HEK293 TRPC4/mu-opioid, Fluo-4 calcium, EC20 DAMGO, dose response (AID 434941;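 active means earlier screen potentiator hit that boosts the TRPC4 ion channel at some dose, with a dose response; inactive means no potentiation, no dose response, or not a prior hit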;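 further: calcium entry triggered by an EC20 dose of DAMGO at the co-expressed mu-opioid receptor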).
The target is the same in test [8]. Briefly: block of DAMGO-driven TRPC4 calcium entry – cell-based, HEK293 TRPC4/mu-opioid, Fluo-4 calcium, dose response (AID 434942;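 active means primary screen inhibitor hit that blocks the TRPC4 channel at some tested dose, yielding a dose curve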).
Test [9] concerns the target Short transient receptor potential channel 6 (Mus musculus) (UniProt Q61143). Nature of the test: TRPC6 blockade by TRPC4 inhibitor hits – cell-based, HEK293, membrane potential dye, duplicate, selectivity assay for TRPC4 inhibitor project, confirmation (AID 434948;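 active means active in primary screen and both duplicates, each dropping signal beyond three positive-control SD with fluorescence still positive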). The conditions noted are these: HEK293 TRPC6, membrane potential dye fluorescence, at 10 µM, stimulated with maximal-effect acetylcholine; hits give high values.

For test [10] the target is unchanged. Nature of the test: TRPC6 opening by TRPC4 activator hits – cell-based, HEK293, membrane potential dye, duplicate, selectivity assay for TRPC4 activator project, confirmation (AID 434950;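 active means membrane potential signal rise above negative control mean plus 3 SD in both duplicates, also active in the earlier TRPC4 screen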;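 on activation: 0% = buffer only wells and 100% = acetylcholine maximal-effect wells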). The conditions noted are these: HEK293 TRPC6, membrane potential fluorescence, at 10 µM; activation: hits give high values; outcome: activation.
For test [11] the target is unchanged. Briefly: positive modulators of mouse TRPC6 channel – HEK293 cells, membrane potential dye, duplicate, selectivity assay for TRPC4 potentiator project, confirmation (AID 434952;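 active means compound raising the membrane signal above positive-control mean plus 3 SD in both repeats, and a primary screen hit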). The conditions noted are these: HEK293 TRPC6, membrane potential dye fluorescence, at 10 µM, maximal acetylcholine added after compound; hits give high values.
Test [12] has as its target Short transient receptor potential channel 4 (Mus musculus) (UniProt Q9QUQ5). Nature of the test: calcium flux activators in TRPC4/5HT1a cells, counter-screen for TRPC4 activator project, cell-based, second counter screen, HEK293 TRPC4/5HT1a, Fluo-4 (AID 434977;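 active means calcium signal rise above buffer-control mean plus 5 SD in both duplicates, and also a hit in the primary screen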;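 on activation: plate controls were assay buffer for no effect and maximal serotonin response for full effect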). The conditions noted are these: Fluo-4 calcium flux, at 10 µM; hits give high values.
Test [13] is described as follows: serotonin-gated TRPC4 signal block – cell-based, second counter screen, HEK293 TRPC4/5HT1a, Fluo-4, counter-screen for TRPC4 inhibitor project, confirmation (AID 434978;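 active means primary screen active whose calcium signal fell more than 3 SD beyond the full-serotonin control mean in both duplicate plates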;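 further: serotonin given first at submaximal then at maximal dose after compound preincubation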). As to conditions: Fluo-4 calcium flux, at 10 µM, serotonin added to trigger calcium flux; hits give high values.
In test [14] the test system is TRPC4 (mouse), co-expressed with 5HT1a in HEK293. Nature of the test: enhancement of serotonin-evoked TRPC4 response – cell-based, second counter screen, HEK293 TRPC4/5HT1a, Fluo-4, counter-screen for TRPC4 potentiator project, confirmation (AID 434979;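 active means signal rise over 3 SD above mean of control wells given weak agonist, in both repeats and first screen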). As to conditions: Fluo-4 calcium flux, at 10 µM, serotonin added at its EC20 dose; hits give high values.
Test [15] in a line: nonspecific calcium rise without TRPC4 – cell-based, HEK293 mu-opioid receptor line, counter-screen for TRPC4 activator project, confirmation (AID 449723).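 Further: counter screen cells carry the mu-opioid receptor alone and lack TRPC4.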 As to conditions: HEK293 mu-opioid cells, Fluo-4 calcium fluorescence, at 10 µM; hits give high values.
Test [16] can be described thus: nonspecific potentiation of DAMGO calcium response – cell-based, HEK293 mu-opioid receptor line, counter-screen for TRPC4 allosteric potentiator project, confirmation (AID 449724;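 active means calcium signal rise more than 3 SD above the low-dose agonist control mean, in both duplicate plates and the primary screen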;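 further: HEK293 cells carrying mu-opioid receptor only with no TRPC4 channel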). The conditions noted are these: HEK293 mu-opioid receptor cells, Fluo-4 calcium flux, at 10 µM, compound added before EC20 DAMGO stimulus; hits give high values.

Short transient receptor potential channel 6 (Mus musculus), sequence (Q61143 whole entry, looked up): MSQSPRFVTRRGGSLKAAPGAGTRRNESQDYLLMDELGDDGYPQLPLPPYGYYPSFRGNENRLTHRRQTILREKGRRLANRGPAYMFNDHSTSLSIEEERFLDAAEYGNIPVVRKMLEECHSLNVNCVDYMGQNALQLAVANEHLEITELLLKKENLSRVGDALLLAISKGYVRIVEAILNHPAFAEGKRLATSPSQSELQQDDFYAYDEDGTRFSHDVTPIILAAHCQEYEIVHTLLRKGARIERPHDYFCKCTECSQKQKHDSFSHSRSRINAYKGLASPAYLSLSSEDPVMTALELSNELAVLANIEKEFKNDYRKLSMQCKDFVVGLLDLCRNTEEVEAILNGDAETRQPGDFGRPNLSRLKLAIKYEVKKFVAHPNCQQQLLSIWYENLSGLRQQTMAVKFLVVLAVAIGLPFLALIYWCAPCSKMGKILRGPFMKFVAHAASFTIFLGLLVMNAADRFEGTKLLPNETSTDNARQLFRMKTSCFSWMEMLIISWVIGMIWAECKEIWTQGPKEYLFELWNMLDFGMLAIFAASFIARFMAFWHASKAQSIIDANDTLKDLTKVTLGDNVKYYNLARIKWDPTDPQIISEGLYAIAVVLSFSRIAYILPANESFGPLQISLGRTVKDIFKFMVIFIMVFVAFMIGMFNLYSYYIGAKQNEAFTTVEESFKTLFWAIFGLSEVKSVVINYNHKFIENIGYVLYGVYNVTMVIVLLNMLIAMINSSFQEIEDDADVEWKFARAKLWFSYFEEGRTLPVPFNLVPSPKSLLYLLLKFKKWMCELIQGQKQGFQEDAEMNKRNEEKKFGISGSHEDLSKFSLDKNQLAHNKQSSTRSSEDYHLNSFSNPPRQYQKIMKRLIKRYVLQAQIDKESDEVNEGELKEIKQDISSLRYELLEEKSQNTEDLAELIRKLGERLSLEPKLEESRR

Consider `CN(CCc1ccccn1)C(=O)CC1C(=O)NCCN1Cc1cccc(F)c1` (stereo not given), for which the activation in [1] was 214% (active); in test [12], 60.9% (active). For the same molecule, the result in test [2], in test [3], in test [4], in test [5], in test [6] and in [7] was inactive. Moreover, the outcome in test [8], in test [9], in test [10], in test [11], in test [13] and in [14] was inactive. Besides, the outcome in test [15] and in [16] was inactive.
With `Cc1ccc(-n2cc(CNC(C)c3cnn(C)c3)c(-c3ccc(F)cc3)n2)cc1` (stereo not given), the activation was 232% (active) in [1], 103% (active) in [2], 33% (active) in test [10] and 5.72% (active) in test [12]. For the same molecule, the result in test [3], in test [4], in test [5], in test [6], in [7] and in test [8] was inactive. The molecule was called inactive in [9], in test [11], in test [13], in test [14], in test [15] and in [16].
Turning to `O=C1NCN(c2ccccc2)C12CCN(CCCC(c1ccc(F)cc1)c1ccc(F)cc1)CC2`, the result in test [1], in test [2], in test [3], in test [4], in [5] and in [6] was inactive. The result in test [7], in [8], in test [9], in test [11], in [12] and in test [13] was inactive. Besides, the outcome in [14], in [15] and in [16] was inactive. In addition, the activation in test [10] was 31% (active).
With `CC(=O)c1ccc(S(=O)(=O)NCc2ccc(C(=O)NCC(c3ccccc3)N(C)C)cc2)cc1` (stereo not given), the activation is 127% (active) in test [1], 99% (active) in test [2] and 33% (active) in test [10]. Moreover, the outcome in [3], in test [4], in test [5], in [6], in test [7] and in test [8] was inactive. Moreover, the molecule was classed as inactive in test [9], in [11], in [12], in test [13], in [14] and in test [15]. Further, the result in [16] was inactive.
For `C=CCn1c(/N=C/c2ccc(N(C)C)cc2)nc2ccccc21`, the activation was 148% (active) in [1]; 159% (active) in test [10]; 44.6% (active) in [12]; 103% (active) in test [15]; 1320% (active) in test [16]. Moreover, the result in test [2], in [3], in [5], in [6], in test [7] and in test [8] was inactive. Moreover, the molecule was called inactive in test [9], in [11] and in [13]. The potentiation in test [4] is 24% (active); in [14], 10.4% (active).
With `COc1ccc(C(CCNCc2ccc(N(C)C)cc2)c2ccccc2)cc1` (stereo not given), the activation in test [1] was 165% (active); in test [12], 26.5% (active). Moreover, the result in test [2], in test [3], in [4], in [5], in [6] and in test [7] was inactive. The outcome in test [8], in [9], in [10], in test [11], in [13] and in test [14] was inactive. The result in test [15] and in [16] was inactive.
Consider `CCCN(CCC(=O)Nc1cc(OC)cc(OC)c1)CC1CC1`, for which the activation in test [1] is 180% (active); in test [2], 69% (active); in test [10], 49% (active); in test [12], 54.9% (active). Moreover, the result in [3], in test [4], in test [5], in [6], in [7] and in test [8] was inactive. In addition, the result in [9], in [11], in test [13], in test [14], in test [15] and in test [16] was inactive.
In the case of `Cc1ccccc1C(=O)NNC(=S)NC(=O)COc1ccccc1`, the activation in [1] is 180% (active); in [12], 127% (active); in test [15] it was 43.2% (active). Also, the outcome in test [2], in test [3], in test [4], in [5], in [6] and in test [7] was inactive. Also, the result in test [8], in test [9], in [10], in test [11], in [13] and in [14] was inactive. For the same molecule, in [16], the outcome was inactive.
`Cc1csc2c(N3CCN(C(=O)Nc4ccc(Cl)c(Cl)c4)CC3)ncnc12`: the figures for the activation in [1] and in test [12] were 115% (active) and 40.3% (active), respectively. In addition, the outcome in test [2], in [3], in test [4], in test [5], in [6] and in [7] was inactive. Besides, the outcome in [8], in test [9], in test [10], in test [11], in test [13] and in [14] was inactive. The outcome in test [15] and in test [16] was inactive.
As to `CC1CC(C)CN(CCCNC(=O)c2ccc3c(c2)N(Cc2ccccc2)C(=O)c2ccccc2S3=O)C1` (stereo not given), the activation in [1] is 106% (active); in test [2], 54% (active); in test [12], 23.8% (active). Besides, the result in [3], in [4], in test [5], in test [6], in [7] and in test [8] was inactive. Further, the molecule was classed as inactive in test [9], in test [10], in [11], in test [13], in test [14] and in [15]. Besides, in [16], the outcome was inactive.
Regarding `COc1ccc(C(CNC(=O)C(Cc2ccccc2)NC(N)=O)N(C)C)cc1` (stereo not given), the activation in test [1] was 92% (active); in test [2], 90% (active); in test [10] it was 32% (active). In addition, the result in [3], in test [4], in test [5], in test [6], in test [7] and in [8] was inactive. The call in [9], in [11], in test [12], in [13], in test [14] and in [15] was inactive. Further, the result in [16] was inactive.
With `NCCNC(=O)c1c(NC(=O)c2ccccc2)sc2c1CCCC2`, the activation in test [1] is 165% (active). The outcome in test [2], in test [3], in test [4], in test [5], in test [6] and in [7] was inactive. Also, the outcome in test [8], in test [9], in test [10], in test [11], in test [12] and in [13] was inactive. The result in test [14], in test [15] and in test [16] was inactive.
Consider `Cc1cccc(OCCOCCN2CCNCC2)c1C`, for which the activation in test [1] is 167% (active); in test [2], 69% (active); in [10] it was 35% (active); in test [12], 65.6% (active). In addition, the outcome in test [3], in test [4], in [5], in test [6], in test [7] and in [8] was inactive. For the same molecule, the molecule was called inactive in test [9], in [11], in test [13], in [14], in test [15] and in test [16].
`CCOC(=O)C1(CCOc2ccccc2)CCN(Cc2cc(OC)ccc2OC)CC1`: the activation in [1] is 68% (active); in [10] it was 118% (active). In addition, the outcome in [2], in test [3], in test [4], in test [5], in test [6] and in [7] was inactive. The result in [8], in [9], in [11], in test [12], in test [13] and in [14] was inactive. For the same molecule, the result in test [15] and in test [16] was inactive.
As to `CCOC(=O)c1ccc(NC(=O)NCCc2cnc[nH]2)cc1`, the activation in test [1] was 147% (active); in [2], 136% (active); in test [10], 38% (active); in [12] it was 90.7% (active). Moreover, the result in test [3], in test [4], in [5], in test [6], in test [7] and in test [8] was inactive. Further, the molecule was classed as inactive in test [9], in test [11], in [13], in test [14], in test [15] and in test [16].
